The record followed here is PubChem BioAssay (NCATS).

The nature of test [1]: qHTS profiling for inhibitors of Plasmodium falciparum proliferation (AID 504749).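 For activity, negative = inhibition: 0% = DMSO vehicle and full inhibition = artemisinin control.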 Note: nearly all actives have a fitted effect of over 60% in size. The conditions noted are these: P. falciparum in erythrocytes, SYBR Green DNA, 72 h. In outline:
(§1)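 Fluorescence of SYBR Green-bound parasite DNA, read at 485/535 nm, served as the growth measure. Infected erythrocytes were cultured with compound 72 h; artemisinin (0.29 uM) and DMSO wells defined the normalization range.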
On the technique in general: In qHTS, concentration-response curves come from the screen itself.

In test [2] the test system is 3D7. Described as above. To be noted: P. falciparum in erythrocytes, SYBR Green DNA, 72 h; series mostly up to 28.7 µM. In outline:
as §1

The subject of test [3] is 7G8. Described as above. The conditions noted are these: P. falciparum in erythrocytes, SYBR Green DNA, 72 h; series mostly up to 28.7 µM. In outline: as §1
Test [4] deals with AA1029. Described as above. The conditions noted are these: P. falciparum in erythrocytes, SYBR Green DNA, 72 h; series mostly up to 28.7 µM. In outline:
as §1

Test [5] deals with AS120. The description is as above. The conditions noted are these: P. falciparum in erythrocytes, SYBR Green DNA, 72 h; series mostly up to 28.7 µM. In outline:
as §1

The mark [6] stands for this setting: at 28.7 µM (top of the series), parasite line A.
The mark [7] stands for this setting: at 28.7 µM (top of the series), parasite line B.

Results filed as inconclusive are left out. Values without a mark were called inactive. The source made the active and inactive calls. Calls come from the whole dose curve; as a rule, active = well fitted inhibition curve with a large enough effect; inconclusive = small, poorly fitted or top-dose-only effect; inactive = flat fitted curve, though single readings scatter.
Potency is the fitted concentration of half-maximal effect.

On to `NC(=O)c1ncn(C2OC(CO)C(O)C2O)n1` (stereo unspecified), for which the activity, negative = inhibition was -11.3% in test [1] (setting [6]) and -20.5% in test [1] (setting [7]). Besides, the Potency result in test [2], in test [4] and in test [5] was “inactive” each time. Besides, the Potency in test [3] was 7.94 µM (active).
As for `O=CCCCC=O`, the activity, negative = inhibition in test [1] (setting [6]) was -0.127%; in test [1] (setting [7]) it was 0.568%. In addition, the Potency result in test [2], in test [4] and in test [5] was “inactive” throughout. Also, the Potency in test [3] is 10 µM (active).
Take `CO[C@H]1C[C@@H]2CC[C@@H](C)[C@@](O)(O2)C(=O)C(=O)N2CCCC[C@H]2C(=O)O[C@H]([C@H](C)C[C@@H]2CC[C@@H](OCCO)[C@H](OC)C2)CC(=O)[C@H](C)/C=C(\C)[C@@H](O)[C@@H](OC)C(=O)[C@H](C)C[C@H](C)/C=C/C=C/C=C/1C`: the Potency in test [1] (parasite line A) was 2.24 µM (active); in test [1] (parasite line B), 1.12 µM (active); in test [2], 1.78 µM (active); in test [3], 1.12 µM (active); in test [4], 1.41 µM (active); in test [5], 1.12 µM (active).
In the case of `COc1cc(-c2ccc(-[n+]3nc(-c4ccccc4)nn3-c3ccc([N+](=O)[O-])cc3)c(OC)c2)ccc1-[n+]1nc(-c2ccccc2)nn1-c1ccc([N+](=O)[O-])cc1`, the Potency in test [1] (parasite line A) is 10 µM (active); in test [1] (parasite line B), 11.2 µM (active); in test [2] it was 11.2 µM (active); in test [3] it was 11.2 µM (active); in test [4] it was 11.2 µM (active).
On to `COc1ccc2c3c1O[C@H]1C[C@@H](O)C=C[C@@]31CCN(C)C2`, for which the values for the activity, negative = inhibition in test [1] (setting [6]) and in test [1] (setting [7]) were 7.86% and -0.584%, respectively. The Potency result in test [2], in test [3], in test [4] and in test [5] was “inactive” in each case.
With `CCCCCCCCCCCC[n+]1ccc2ccccc2c1`, the Potency is 0.794 µM (active) in test [1] (parasite line A); 0.501 µM (active) in test [1] (parasite line B); 1.12 µM (active) in test [2]; 0.316 µM (active) in test [3]; 1.26 µM (active) in test [4]; 1.41 µM (active) in test [5].
For `COC(C(=O)C(O)C(C)O)C1Cc2cc3cc(OC4CC(OC5CC(O)C(O)C(C)O5)C(O)C(C)O4)c(C)c(O)c3c(O)c2C(=O)C1OC1CC(OC2CC(OC3CC(C)(O)C(O)C(C)O3)C(O)C(C)O2)C(O)C(C)O1` (stereo unspecified), the Potency in test [1] (parasite line A) is 0.158 µM (active); in test [1] (parasite line B) it was 0.224 µM (active); in test [2] it was 0.282 µM (active); in test [3] it was 0.0708 µM (active); in test [4] it was 0.141 µM (active); in test [5] it was 0.112 µM (active).
As to `CCN(CC)Cc1cc(Nc2ccnc3cc(Cl)ccc23)ccc1O`, the Potency in test [1] (parasite line A) is 0.0355 µM (active); in test [1] (parasite line B) it was 0.0398 µM (active); in test [2], 0.0282 µM (active); in test [3], 0.0355 µM (active); in test [4] it was 0.0631 µM (active); in test [5], 0.0447 µM (active).
As to `CC(NNC(=O)c1ccccc1)c1ccccc1` (stereo unspecified), the activity, negative = inhibition in test [1] (setting [6]) is 2.16%; in test [1] (setting [7]), 14.7%. In addition, the Potency entry in test [2], in test [3], in test [4] and in test [5] was “inactive” each time.
On to `COC(F)(F)C(Cl)Cl`, for which the activity, negative = inhibition in test [1] (setting [6]) was 16.9%; in test [1] (setting [7]), -4.97%. Besides, the Potency entry in test [2], in test [3], in test [4] and in test [5] was “inactive” each time.
Regarding `O=C(O)c1cc(O)c2c(c1)[O][Bi][O]2`, the values for the activity, negative = inhibition in test [1] (setting [6]) and in test [1] (setting [7]) were -9.75% and 14.4%, respectively. Also, the Potency entry in test [2], in test [3], in test [4] and in test [5] was “inactive” each time.
On to `CC[N+](C)(C)Cc1ccccc1Br`, for which the activity, negative = inhibition in test [1] (at 12.8 µM (top of the series), parasite line A) was 3.25%; in test [1] (at 12.8 µM (top of the series), parasite line B), 6.79%. Also, the Potency entry in test [2], in test [3], in test [4] and in test [5] was “inactive” throughout.
As to `CCCCC/C=C\C/C=C\CCCCCCCC(=O)O`, the activity, negative = inhibition was 6.83% in test [1] (setting [6]) and 5.9% in test [1] (setting [7]). The Potency result in test [2], in test [3], in test [4] and in test [5] was “inactive” in each case.
Turning to `CCCCCCCCCCCCCCCC(=O)OCC(COC(=O)CCCCCCCCCCCCCCC)OC(=O)CCCCCCCCCCCCCCC`, the results for the activity, negative = inhibition in test [1] (setting [6]) and in test [1] (setting [7]) were -0.409% and 9.45%, respectively. Moreover, the Potency entry in test [2], in test [3], in test [4] and in test [5] was “inactive” each time.
As for `CC(O)CO` (stereo unspecified), the activity, negative = inhibition was 8.15% in test [1] (setting [6]) and 7.84% in test [1] (setting [7]). The Potency entry in test [2], in test [3], in test [4] and in test [5] was “inactive” throughout.
Turning to `CCCCC(C)(O)C/C=C/[C@H]1[C@H](O)CC(=O)[C@@H]1CCCCCCC(=O)OC` (stereo partly specified), the activity, negative = inhibition in test [1] (setting [6]) was 0.758%; in test [1] (setting [7]) it was 3.16%. Moreover, the Potency entry in test [2], in test [3], in test [4] and in test [5] was “inactive” in each case.
As for `C=CCSSSCC=C`, the activity, negative = inhibition is 1.87% in test [1] (setting [6]) and 3.6% in test [1] (setting [7]). Also, the Potency entry in test [2], in test [3], in test [4] and in test [5] was “inactive” in each case.
With `CCC(=O)NCCC1CCc2ccc3c(c21)CCO3` (stereo unspecified), the activity, negative = inhibition in test [1] (setting [6]) was 6.95%; in test [1] (setting [7]) it was 0.538%. For the same molecule, the Potency entry in test [2], in test [3], in test [4] and in test [5] was “inactive” throughout.
In the case of `CC1=C(/C=C/C(C)=C/C=C/C(C)=C/C=C/C=C(C)/C=C/C=C(C)/C=C/C2=C(C)C(=O)CCC2(C)C)C(C)(C)CCC1=O`, the results for the activity, negative = inhibition in test [1] (setting [6]) and in test [1] (setting [7]) were -4.18% and 4.39%, respectively. In addition, the Potency entry in test [2], in test [3], in test [4] and in test [5] was “inactive” in each case.
Consider `C[C@]12CCC(=O)C=C1CC[C@@H]1[C@@H]2[C@@H](O)C[C@@]2(C)[C@H]1CC[C@]2(O)C(=O)COP(=O)(O)O`, for which the activity, negative = inhibition in test [1] (setting [6]) is 1.99%; in test [1] (setting [7]) it was -7.41%. Moreover, the Potency result in test [2], in test [3], in test [4] and in test [5] was “inactive” throughout.
As to `O=C(O)CN(CCN(CC(=O)O)CC(=O)O)CC(=O)O`, the activity, negative = inhibition is -1.94% in test [1] (setting [6]) and 14.3% in test [1] (setting [7]). For the same molecule, the Potency result in test [2], in test [3], in test [4] and in test [5] was “inactive” each time.
Consider `O=S(=O)(O)c1ccc2c(N=Nc3ccc(S(=O)(=O)O)c4ccccc34)c(O)c(S(=O)(=O)O)cc2c1`, for which the values for the activity, negative = inhibition in test [1] (setting [6]) and in test [1] (setting [7]) were -19.8% and -30%, respectively. Further, the Potency result in test [2], in test [3], in test [4] and in test [5] was “inactive” throughout.
